An excerpt weighted towards active compounds, which were near 2.3% of everything screened.
A549 tox: kills or reduces viability of A549 cells in Nrf2 counter-screen. A549 ARE-Fluc cells, CellTiter-Fluor viability, 18-24 h. Potency, µM (doses to about 46 µM), inactives show top-dose activity change, negative = cytotoxicity, actives largely listed as inhibitors. hit rate 0.16% among 390,000. AID 504648; note: potency is the fitted concentration of half-maximal effect; % is set by controls: 0 for no effect and ±100 for the full control effect
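Cytotoxicity counterscreen: CellTiter-Fluor fluorescence was measured in A549 ARE_Fluc cells after 18-24 h of compound exposure in a concentration series. The subsequent BugLite luminescent read reports ARE-luciferase activity.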
Nrf2 ARE act: Nrf2 pathway activation | hit rate 0.31% among 410,000 | AID 624171 | AREc32 ARE-luciferase reporter (MCF7-derived line), luminescence, 24 h | Potency, µM (titrated, usually from 46.1 µM), without a hit: top-dose activation, usual class: activators; note: potency is the fitted concentration of half-maximal effect; % of control where 0% means no effect; nearly all actives have a fitted effect of over 65% in size
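AREc32_Fluc, 1000 cells/well, OPTI-MEM + 5% FBS, o/n 37 deg C 5% CO2; 23 nL cpd by pin tool, 24 hr; Steady-Glo 30 min RT, luminescence.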
IL-2 act: activates IL-2 in a cell-based reporter assay | IL-2 activation reporter assay, cell-based qHTS; stimulated with anti-CD3/CD4/CD28 beads; in transgenic mouse T cells | activation, % (series mostly up to about 46 µM) | hit rate 0.065% among 360,000 | AID 652025; in the data active = activation above about 50%; inconclusive = mostly about 30% to 49%; note: 0% is about no effect
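Unstimulated transgenic mouse T cells preincubated 60 min with compound, then stimulated with anti-CD3/anti-CD4-coated beads plus anti-CD28 for 18 h at 37 degrees C. IL-2 response read as EGFP and DsRed fluorescence by plate cytometry.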
Nrf2 inh: blocks Nrf2 signaling. A549 ARE-Fluc reporter, luciferase luminescence, 18-24 h. Potency, µM (top dose mostly 46 µM), for inactives: at the highest dose activity change, negative = inhibition, most hits filed as inhibitors. hit rate 2.1% among 360,000. AID 504444; note: potency is the fitted concentration of half-maximal effect; % is set by controls: 0 for no effect and ±100 for the full control effect; nearly all actives have a fitted effect of over 60% in size
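Two sequential reads on A549 ARE_Fluc cells exposed to compound for 18-24 h: a CellTiter-Fluor fluorescence read for viability, then a luciferase luminescence read for Nrf2/ARE activity.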
* marks the source's active call; other numbers are inactive results; [ ] = dose if it differs, or a comment. Unless noted, calls come from the whole dose curve; as a rule, active = well fitted curve in the direction sought with a large enough effect; inconclusive = small, poorly fitted or top-dose-only effect, or another doubt; inactive = no such curve, though single readings can be large; an effect the other way counts as inactive or inconclusive.

COc1cc(/C=C(\C#N)c2nc3ccccc3o2)ccc1O was read as A549 tox 0.3%, Nrf2 ARE act inconclusive, IL-2 act 15.8 and Nrf2 inh -10.7%.
O=C(COC(=O)c1cc(S(=O)(=O)N2CCCC2)ccc1O)Nc1ccc(SC(F)F)cc1 was read as A549 tox -13.3%, Nrf2 ARE act 0.0%, IL-2 act 2.6 and Nrf2 inh -30.1%.
For Cc1cc2c(s1)c1cnn(Cc3cccc(C(F)(F)F)c3)c(=O)c1n2C the results were A549 tox 1.6% and Nrf2 inh 4.5%.
`CC(=O)c1cccc(NC(=O)C2CCN(S(=O)(=O)c3ccc(C)cc3)CC2)c1` gave A549 tox -7.4%, Nrf2 ARE act 3.9% and IL-2 act 0.6.
For CCOc1ccc(CCN2C(=S)N([C@@H](Cc3ccccc3)CN3CCC[C@@H]3CN3C(=S)NC[C@@H]3Cc3ccc(O)cc3)C[C@@H]2CC(C)C)cc1 the results were Nrf2 ARE act 3.7% and IL-2 act -0.5.
For COc1ccc(Cc2c(-c3ccc(F)cc3)nc3c4ccccc4ccn23)c(C)c1 the results were Nrf2 ARE act inconclusive and IL-2 act -0.3.
`O=c1c(-c2ccco2)[n+]([O-])c2ccccc2n1OCc1c(F)cccc1F` gave A549 tox 0.8%, Nrf2 ARE act 0.708µM*, IL-2 act -4.6 and Nrf2 inh 10.6%.
For Cc1cc(CSc2ccccc2)ccc1NC(=O)COc1ccccc1 the results were A549 tox -8.5%, Nrf2 ARE act 0.3%, IL-2 act 4.2 and Nrf2 inh inconclusive.
For CCC(=O)N1CCc2cc(S(=O)(=O)NC(Cc3ccccc3)C(=O)Nc3ccc(C)cc3)ccc21 (configuration not stated) the results were A549 tox -0.5%, Nrf2 ARE act -0.3% and Nrf2 inh inconclusive.
Screening Cc1ccccc1C(=O)N/N=C/c1ccc([N+](=O)[O-])s1 returned A549 tox -22.4%, Nrf2 ARE act -3.5%, IL-2 act -1.0 and Nrf2 inh 10.3µM*.
`Clc1ccc2c(N/N=C/c3cccc(Br)c3)ccnc2c1` gave A549 tox -10.9%, Nrf2 ARE act 3.4%, IL-2 act 0.2 and Nrf2 inh 18.3%.
For CC[C@H](C)Cc1cn([C@@H](CCCCNC(=O)OC(C)(C)C)C(=O)NCCCCCCCCCCC(=O)N2CCN(C(=O)OC(C)(C)C)CC2)nn1 the results were A549 tox inconclusive, Nrf2 ARE act 3.8%, IL-2 act -0.6 and Nrf2 inh 10.3µM*.
Cc1cc(CNC(=O)COc2ccc(F)cc2F)c2ccccc2n1 was read as A549 tox -6.4%, Nrf2 ARE act 2.8%, IL-2 act -1.0 and Nrf2 inh 16.4µM*.
`Cc1cc(C)n(-c2ccc(C(=O)Nc3cccc([N+](=O)[O-])c3)cc2)n1` gave A549 tox 1.4%, Nrf2 ARE act 12.3%, IL-2 act -0.6 and Nrf2 inh inconclusive.
For Cc1nc(-c2cccc(NC(=O)c3ccco3)c2)cs1 the results were A549 tox 0.7%, Nrf2 ARE act inconclusive, IL-2 act -2.2 and Nrf2 inh 10.1%.
For O=C1NC(=O)C2(CCc3ccccc32)N1 (configuration not stated) the results were A549 tox -5.9%, Nrf2 ARE act 0.4%, IL-2 act 2.5 and Nrf2 inh -11.0%.
`Fc1ccc(-c2cnn3c(-c4cccs4)ccnc23)cc1` gave A549 tox 3.2%, Nrf2 ARE act inconclusive, IL-2 act 106.1* and Nrf2 inh inconclusive.
Screening Cc1ccccc1OCCn1cc(/C(N)=N/O)c2ccccc21 returned A549 tox -22.9%, Nrf2 ARE act 3.0%, IL-2 act -1.9 and Nrf2 inh 23.1µM*.
Cc1ccc(C(=O)N2CCN(c3ccccc3)CC2)cc1S(=O)(=O)N1CCCC1 was read as A549 tox -10.6%, Nrf2 ARE act 1.9%, IL-2 act -0.4 and Nrf2 inh 20.6µM*.
`Cc1ccc(C(=O)OCC(=O)N(C)c2ccccc2)c(C)c1` gave A549 tox 0.2%, Nrf2 ARE act 2.3%, IL-2 act -0.5 and Nrf2 inh 3.7%.
Cc1ccc(NC(=O)C2CCCN(S(=O)(=O)c3ccc4c(c3)CCCC(=O)N4)C2)cc1N(C)C (configuration not stated) was read as A549 tox 0.5%, Nrf2 ARE act 0.1% and Nrf2 inh 16.4µM*.
Screening C=CC[C@@H](CC(=O)N[C@H](CO)Cc1ccccc1)C(=O)N[C@H](COC(=O)[C@@H](CC=C)CC(=O)OC(C)(C)C)Cc1c[nH]c2ccccc12 returned A549 tox 11.6µM*, Nrf2 ARE act -4.4%, IL-2 act 1.5 and Nrf2 inh 20.6µM*.
For CCOC(=O)N1CCN(c2ccc(S(=O)(=O)N3CCC(C)CC3)cc2[N+](=O)[O-])CC1 the results were A549 tox -2.2%, Nrf2 ARE act 0.4%, IL-2 act -0.5 and Nrf2 inh 18.4µM*.
O=C(NCC(c1cccnc1)N1CCc2ccccc2C1)C(=O)Nc1ccc(F)cc1F (configuration not stated) was read as A549 tox 6.9%, Nrf2 ARE act 0.2% and Nrf2 inh inconclusive.
For COCc1cc(=O)n2[nH]c(C)c(-c3ccc(Cl)cc3)c2n1 the results were Nrf2 ARE act -0.2% and IL-2 act -2.8.
CCOc1ccc(-n2nc3ccc(NC(=O)c4ccc(-c5cccc(Cl)c5)o4)cc3n2)cc1 was read as A549 tox -15.5%, Nrf2 ARE act 0.7% and Nrf2 inh 14.6µM*.
For Cc1ccc(-n2nc(C(=O)N(C)Cc3ccccc3)c3c4ccccc4n(C)c3c2=O)cc1 the results were A549 tox 2.8%, Nrf2 ARE act 0.4% and Nrf2 inh 8.1%[9.27 µM].
`CC(=NNC(=S)Nc1ccc(C)cc1)c1ccccn1` gave A549 tox 11.6µM*, Nrf2 ARE act 1.6%, IL-2 act -0.7 and Nrf2 inh inconclusive.
CCOC(=O)c1c(NC(=O)c2cc(=O)c3cc(Cl)ccc3o2)sc(C)c1C was read as A549 tox -2.1%, Nrf2 ARE act -0.9% and Nrf2 inh 4.5%.
For S=C1Nc2ccccc2CS1 the results were Nrf2 ARE act 2.9% and IL-2 act -0.2.
For Cc1ccc(/C(O)=C/c2nc3ccccc3oc2=O)cc1 the results were A549 tox -9.4%, Nrf2 ARE act 12.6µM*, IL-2 act -0.4 and Nrf2 inh -18.2%.
COc1ccc(CNC(=O)Cn2ccc3cc(S(=O)(=O)N4CCCCCC4)ccc32)cc1OC was read as A549 tox -15.5%, Nrf2 ARE act 4.2% and Nrf2 inh inconclusive.

High-throughput results from PubChem.
